Molecules are shown by their SMILES. Inconclusive results are not listed. Calls of active or inactive are those of the source. Calls follow the shape of the dose curve; as a rule, active = well fitted cell-killing curve with a large enough effect; inconclusive = small, poorly fitted or top-dose-only effect; inactive = flat fitted curve, though single readings scatter.

The values below come from PubChem BioAssay (NCATS).
% is scaled to controls: 0 for no effect and ±100 for the full control effect; potency is read from the fitted curve at half-maximal effect.

The nature of this experiment: Cell Viability - H-4-II-E (AID 543). Also: nearly all actives have a fitted effect of over 35% in size. Conditions: H-4-II-E rat hepatoma viability; series mostly up to 92.2 µM; activity change, negative = cytotoxic: at the top concentration. An outline of the steps: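 Rat hepatoma H-4-II-E cells (1500/well) were plated, incubated 5 hr at 37 °C, then exposed to compounds for 40 hr at 37 °C. Cellular ATP was read by CellTiter-Glo luminescence; AC50 came from Hill-equation fits of concentration-response data.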
For the compound `CC(C)(C)CC(C)(C)c1ccc(OCCOCC[N+](C)(C)Cc2ccccc2)cc1`, the “activity change, negative = cytotoxic” value was -18.8% (inactive).
Turning to `CC(=O)O[C@]1(C(C)=O)CC[C@H]2[C@@H]3C[C@H](C)C4=CC(=O)CC[C@]4(C)[C@H]3CC[C@@]21C`, the Potency is 50.1 µM (active).
Regarding `Oc1c(Cl)cc(Cl)cc1Sc1cc(Cl)cc(Cl)c1O`, the Potency is 31.6 µM (active).
